Assay results from PubChem BioAssay (Tox21).
Results filed as inconclusive are left out. Activity calls are given as the source filed them. Unless noted, calls follow the shape of the dose curve; as a rule, active = well fitted curve in the direction sought with a large enough effect in the repeat runs; inconclusive = weak or mixed curves; inactive = no such curve, though single readings can be large; an effect the other way counts as inactive or inconclusive.

Legend:
[1] = qHTS assay to identify small molecule agonists of H2AX (AID 1224845; active = well fitted activation curve with a large enough effect in the signal ratio in the repeat runs, not every such curve was filed as active; the % refers to the signal ratio; also: potency is read from the fitted curve at half-maximal effect)
Outline: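 Wild-type CHO-K1 cells, plated overnight, exposed 3hr at 37C to 15 concentrations (0.76% DMSO final). Lysed, then HTRF anti-pH2AX (S139) cryptate and anti-H2AX-d2 antibodies, 24 hr room temperature; 665/620 nm emission read.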

[2] = qHTS assay to identify small molecule agonists of the hypoxia (HIF-1) signaling pathway (AID 1224846; active = well fitted activation curve with a large enough effect in the signal ratio in the repeat runs, not every such curve was filed as active; the % refers to the signal ratio; also: % is scaled to controls: 0 for no effect and ±100 for the full control effect)
Outline: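 ME-180 HRE-bla reporter cells; compounds in DMSO, 17 h at 37C; read-out beta-lactamase via CCF4-AM FRET.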

[3] = qHTS assay to identify small molecule agonists of the estrogen related receptor (ERR) signaling pathway from Tox21 library (AID 1224849; calls by dose curve; also: % is scaled to controls: 0 for no effect and ±100 for the full control effect; nearly all actives have a fitted effect of over 15% in size); conditions: ERR reporter cell line, ONE-Glo luciferase, 18 h; at 92.4 µM (top of the series) unless noted
Outline: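 Luciferase activity in ERR pathway reporter cells served as the agonist readout; exposure lasted 18 h at 37 C, with ONE-Glo detection after 30 min at room temperature.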

[4] = qHTS RealTime-Glo MT Cell Viability Assay in HepG2 cells - 24 hour (AID 1224867); also: % is scaled to controls: 0 for no effect and ±100 for the full control effect; nearly all actives have a fitted effect of over 50% in size
Outline: (§1)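 qHTS, HepG2, 600 cells/well, RealTime-Glo (NanoLuc + prosubstrate) added with cells; 5 h preincubation; DMSO compound addition; 37 C; luminescence at 0/8/16/24/32/40 h.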

[5] = qHTS RealTime-Glo MT Cell Viability Assay in HEK293 cells - 32 hour (AID 1224868); also: nearly all actives have a fitted effect of over 50% in size; also: potency is read from the fitted curve at half-maximal effect
Outline: (§2)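 Assay medium contained NanoLuc luciferase plus cell-permeant prosubstrate, added with HEK293 cells at 600 cells/well. After 5 h at 37 C/5% CO2 compounds were added; plates stayed at 37 C for 40 h with serial luminescence reads.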

[6] = A CellTox Green Cytotoxicity Assay to monitor cytotoxicity in HEK293 cells - 0 hour (AID 1224869); also: % is scaled to controls: 0 for no effect and ±100 for the full control effect; nearly all actives have a fitted effect of over 50% in size
Outline: (§3)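 Real-time, in one plate: 600 HEK293 cells/well with dead-cell DNA dye, pinned compound after 5 h, 37 C incubation over 40 h; viable cells give no appreciable fluorescence.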

[7] = qHTS RealTime-Glo MT Cell Viability Assay in HepG2 cells - 40 hour (AID 1224870); also: nearly all actives have a fitted effect of over 50% in size; also: potency is read from the fitted curve at half-maximal effect
Outline: (§4)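 HepG2 cells (600/well) mixed with RealTime-Glo MT reagent, settled 5 h at 37 C/5% CO2 before compound addition. Nonlytic NanoLuc luminescence from viable-cell prosubstrate reduction read repeatedly during 40 h treatment at 37 C.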

[8] = A CellTox Green Cytotoxicity Assay to monitor cytotoxicity in HEK293 cells - 40 hour (AID 1224871); also: nearly all actives have a fitted effect of over 45% in size; also: potency is read from the fitted curve at half-maximal effect
Outline: as §3

[9] = qHTS RealTime-Glo MT Cell Viability Assay in HEK293 cells - 16 hour (AID 1224872); also: nearly all actives have a fitted effect of over 50% in size; also: potency is read from the fitted curve at half-maximal effect
Outline: as §2

[10] = qHTS RealTime-Glo MT Cell Viability Assay in HepG2 cells - 8 hour (AID 1224873); also: % is scaled to controls: 0 for no effect and ±100 for the full control effect; nearly all actives have a fitted effect of over 55% in size
Outline: as §4

[11] = A CellTox Green Cytotoxicity Assay to monitor cytotoxicity in HEK293 cells - 24 hour (AID 1224875); also: % is scaled to controls: 0 for no effect and ±100 for the full control effect; nearly all actives have a fitted effect of over 45% in size
Outline: as §3

[12] = A CellTox Green Cytotoxicity Assay to monitor cytotoxicity in HepG2 cells - 16 hour (AID 1224876); also: nearly all actives have a fitted effect of over 45% in size; also: potency is read from the fitted curve at half-maximal effect
Outline: (§5)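 Cytotoxicity was tracked as dead-cell DNA fluorescence in HepG2 cells treated with test compounds at 37 C; each time-point value comes from one kinetic series spanning 0, 8, 16, 24, 32 and 40 h.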

[13] = qHTS RealTime-Glo MT Cell Viability Assay in HepG2 cells - 32 hour (AID 1224877); also: nearly all actives have a fitted effect of over 55% in size; also: potency is read from the fitted curve at half-maximal effect
Outline: as §1

[14] = A CellTox Green Cytotoxicity Assay to monitor cytotoxicity in HepG2 cells - 24 hour (AID 1224878); also: nearly all actives have a fitted effect of over 45% in size; also: potency is read from the fitted curve at half-maximal effect; as to Cytotoxicity: % is scaled to controls: 0 for no effect and ±100 for the full control effect
Outline: as §5

[15] = qHTS assay to identify small molecule agonists of H2AX - cell viability counter screen (AID 1224847; calls by dose curve; also: nearly all actives have a fitted effect of over 30% in size; also: potency is read from the fitted curve at half-maximal effect)
Outline: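 Read-out: CellTiter-Glo luminescence, 30 min RT. Cells: wild-type CHO-K1, 1000/well, 10% FBS, plated overnight at 37C. Treatment: 15 concentrations, 3 hr, 37C, 0.76% DMSO.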

[16] = qHTS assay to identify small molecule antagonists of the estrogen related receptor (ERR) signaling pathway from Tox21 library (AID 1224848); also: nearly all actives have a fitted effect of over 50% in size; also: potency is read from the fitted curve at half-maximal effect
Outline: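 Quantitative high-throughput format: ERR reporter cells (2,000/well) pre-incubated 6 h, treated 18 h at 37 C with compounds in DMSO alongside positive and negative controls, then read by ONE-Glo luminescence.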

[17] = qHTS RealTime-Glo MT Cell Viability Assay in HEK293 cells - 40 hour (AID 1224874); conditions: RealTime-Glo luminescence; max response: stronger effect = lower value; also: nearly all actives have a fitted effect of over 50% in size; also: potency is read from the fitted curve at half-maximal effect; as to max response: % is scaled to controls: 0 for no effect and ±100 for the full control effect
Outline: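 Kinetic, non-lysing viability readout. Seed HEK293 (600/well) with reagent, incubate 5 h at 37 C/5% CO2, pin 23 nL compound in DMSO, incubate at 37 C, read luminescence at 0, 8, 16, 24, 32, 40 h.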

[18] = A CellTox Green Cytotoxicity Assay to monitor cytotoxicity in HepG2 cells - 40 hour (AID 1224879); also: nearly all actives have a fitted effect of over 40% in size; also: potency is read from the fitted curve at half-maximal effect
Outline: as §5

[19] = qHTS assay to identify small molecule agonists of the hypoxia (HIF-1) signaling pathway - cell viability counter screen (AID 1224844; calls by dose curve)
Outline: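 In this counter screen, HRE-bla ME-180 cell viability after 17 hrs of compound exposure at 37C was read by CellTiter-Glo luminescence, multiplexed with the beta-lactamase reporter measurement.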

O=C1c2ccccc2C(=O)C1(O)O
inactive: outcome [2] | activity change, positive = activation [3] -26.5% | Potency [4] | Potency [5] | Potency [6] | Potency [7] | Potency [8] | Potency [9] | Potency [10] | Potency [11] | Potency [12] | Potency [13] | Potency [14]
active: Potency [1] 50.8 µM

CC(=O)c1ccc([N+](=O)[O-])cc1
inactive: Potency [1] | Potency [15] | Potency [16] | activity change, positive = activation [3] 1.22% | Potency [5] | Potency [6] | Potency [7] | Potency [8] | Potency [9] | Potency [10] | max response [17] 11.2% | Potency [11] | Potency [12] | Potency [13] | Potency [14] | Potency [18]

CC(=O)OCCN(CCOC(C)=O)c1ccc(N=Nc2ccc([N+](=O)[O-])cc2C#N)cc1
active: Potency [15] 50.5 µM | Potency [16] 61.1 µM
inactive: outcome [2] | activity change, positive = activation [3] -46.9% | Potency [7] | Potency [8] | Potency [11] | Potency [14] | Potency [18]

Nc1nc2ccc([N+](=O)[O-])cc2s1
inactive: Potency [15] | Potency [4] | Potency [6] | Potency [7] | Potency [8] | Potency [9] | Potency [10] | Potency [11]
active: Potency [12] 49 µM | Potency [14] 43.6 µM | Potency [18] 43.6 µM

Oc1cccc(O)c1O
inactive: outcome [2] | Potency [16] | activity change, positive = activation [3] 0.0681% | Potency [4] | Potency [5] | Potency [7] | Potency [8] | Potency [9] | Potency [10] | max response [17] 1.23% | Potency [11] | Potency [12] | Potency [13] | Potency [14] | Potency [18]

COC(=O)c1nc(Cl)c(Cl)nc1N
active: Potency [19] 13.4 µM | Potency [16] 29.8 µM | Potency [5] 5.35 µM | Potency [7] 12 µM | Potency [8] 13.4 µM | Potency [9] 12 µM | Potency [17] 4.77 µM | Potency [13] 10.7 µM
inactive: activity change, positive = activation [3] -72.9% [at 42.5 µM] | Potency [6]

CN1CCCN=C1COC(=O)C(O)(c1ccccc1)C1CCCCC1 (stereo not given)
inactive: Potency [1] | Potency [15] | Potency [16] | activity change, positive = activation [3] 6.85% [at 42.5 µM] | Potency [4] | Potency [5] | Potency [6] | Potency [7] | Potency [8] | Potency [10] | Potency [11] | Potency [12] | Potency [13] | Potency [14] | Potency [18]
